{"source": "PubChem BioAssay AID1445", "about": "(SRMLSC, 2008)", "note": "Among all 220,000 compounds or so, about 910 (0.41%) were called active.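 The calls were made as follows: active = primary inhibition above the hit cutoff, then over 50% inhibition at one or more dose response concentrations (cut at about 23% in these data, passing the limit was not always enough); inconclusive = conflicting primary data, or primary hits not chosen for dose response; inactive = low primary inhibition, or under 50% at every dose.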 The entries come from a sample that favours actives as a whole. Measured potencies and affinities stand elsewhere.", "data": [{"molecular_target": "Aminopeptidase N (Plasmodium falciparum (isolate 3D7)) (UniProt O96935)", "sequence (O96935 whole entry, looked up)": "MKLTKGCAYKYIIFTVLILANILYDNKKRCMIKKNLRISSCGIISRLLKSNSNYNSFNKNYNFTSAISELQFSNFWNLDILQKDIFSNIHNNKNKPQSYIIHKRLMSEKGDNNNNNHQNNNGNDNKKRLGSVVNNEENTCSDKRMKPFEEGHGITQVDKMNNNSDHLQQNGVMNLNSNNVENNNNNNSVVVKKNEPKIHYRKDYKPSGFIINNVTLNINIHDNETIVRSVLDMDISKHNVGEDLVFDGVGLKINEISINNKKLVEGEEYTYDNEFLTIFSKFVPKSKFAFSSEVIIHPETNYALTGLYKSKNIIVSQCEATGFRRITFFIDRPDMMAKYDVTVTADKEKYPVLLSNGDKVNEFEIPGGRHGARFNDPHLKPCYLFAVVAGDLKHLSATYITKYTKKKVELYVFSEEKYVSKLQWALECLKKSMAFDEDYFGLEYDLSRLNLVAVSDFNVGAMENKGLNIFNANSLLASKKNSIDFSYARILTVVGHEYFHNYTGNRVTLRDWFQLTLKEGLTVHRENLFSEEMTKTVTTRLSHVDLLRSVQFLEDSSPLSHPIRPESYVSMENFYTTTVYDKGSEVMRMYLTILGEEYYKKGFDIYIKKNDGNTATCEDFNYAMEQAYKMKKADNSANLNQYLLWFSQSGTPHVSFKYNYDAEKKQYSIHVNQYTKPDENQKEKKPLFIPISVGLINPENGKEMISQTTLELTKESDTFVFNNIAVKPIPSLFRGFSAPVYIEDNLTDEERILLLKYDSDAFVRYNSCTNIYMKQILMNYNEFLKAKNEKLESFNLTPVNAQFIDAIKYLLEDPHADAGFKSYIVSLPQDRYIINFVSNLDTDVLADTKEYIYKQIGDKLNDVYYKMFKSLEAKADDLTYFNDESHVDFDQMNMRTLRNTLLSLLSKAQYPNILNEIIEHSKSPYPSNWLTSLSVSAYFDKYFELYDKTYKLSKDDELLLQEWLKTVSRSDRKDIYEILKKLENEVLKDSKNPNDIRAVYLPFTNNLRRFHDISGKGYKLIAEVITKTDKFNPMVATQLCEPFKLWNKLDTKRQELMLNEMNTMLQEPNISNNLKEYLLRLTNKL", "assay": "malaria alanyl aminopeptidase activity blockers – biochemical, fluorogenic H-Leu-NHMec substrate, 1536-well (AID 1445);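 also: plate controls were DMSO full reaction for no effect and no enzyme background for full effect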", "settings": "recombinant M1AAP, H-Leu-NHMec fluorogenic kinetic assay; at 30 µM, hits give high values unless noted", "values": [{"molecule": "COCCNC(=O)c1cc2oc3ccccc3c2n1C", "inhibition": "15% (inactive)"}, {"molecule": "O=C(CCC(=O)N(CC(=O)NC1CCCC1)Cc1ccc2c(c1)OCO2)Nc1ccccn1", "inhibition": "26.2% (active)"}, {"molecule": "CCOc1cc(/C=N/NC(=O)c2ccc(-c3csc(Nc4ccc(C)cc4)n3)cc2)ccc1OCC(=O)O", "inhibition": "14.3% (inactive)"}, {"molecule": "COC(=O)c1cc2oc(C)cc2n1CC(=O)N(C)c1ccccc1", "inhibition": "24.4% (active)"}, {"molecule": "O=C(O)CCC(=O)N1N=C(c2ccc(Br)cc2)CC1c1cccs1", "note": "(centres undefined)", "inhibition": "7.55% (inactive)"}, {"molecule": "COc1cccc(NC(=O)C2CCN(S(=O)(=O)c3ccc4c(c3)OCCO4)CC2)c1", "inhibition": "43% (active)"}, {"molecule": "N#C/C(=C\\c1ccc(Cl)cc1)c1nc2ccccc2o1", "inhibition": "15.7% (inactive)"}, {"molecule": "COc1ccccc1CCNS(=O)(=O)c1cn(C)c(=O)n(C)c1=O", "inhibition": "-3.3% (inactive)"}, {"molecule": "CCCn1nc(C(=O)NCc2ccc3c(c2)OCO3)c2ccccc2c1=O", "inhibition": "9.46% (inactive)"}, {"molecule": "CCn1c(O)c(N=NC(=O)Cn2ccc(C(F)(F)F)n2)c2ccccc21", "inhibition": "5.05% (inactive)"}, {"molecule": "Cc1ccc(C(=O)Nc2ccc3c(c2)CCC3)o1", "inhibition": "6.8% (inactive)"}, {"molecule": "Cc1cccc(N2C(=O)CC(N3CCC(c4nc5ccccc5[nH]4)CC3)C2=O)c1", "note": "(centres undefined)", "inhibition": "3.73% (inactive)"}, {"molecule": "CC1=CN2C(=N)/C(=C/c3ccc(C)o3)C(=O)N=C2S1", "inhibition": "20.6% (inactive)"}, {"molecule": "Fc1cccc(Nc2nc(Cl)nc(Cl)n2)c1", "inhibition": "8.99% (inactive)"}, {"molecule": "COC(=O)CP(=O)(c1ccccc1)c1ccccc1", "inhibition": "6.71% (inactive)"}, {"molecule": "COCCCN(C(=O)c1cc2c(s1)CCC2)c1c(N)n(Cc2ccccc2)c(=O)[nH]c1=O", "inhibition": "-2.38% (inactive)"}, {"molecule": "O=C(CSc1ncnc2scc(-c3ccccc3)c12)Nc1ccc(C(=O)O)cc1", "inhibition": "7.21% (inactive)"}, {"molecule": "O=C(NC(Cc1c[nH]c2ccccc12)C(=O)O)c1ccco1", "note": "(centres undefined)", "inhibition": "27.5% (active)"}, {"molecule": "Cc1ccc(S(=O)(=O)N2CCN(C(=O)CC(C)(C)C)CC2)cc1", "inhibition": "3.77% (inactive)"}, {"molecule": "Cc1cccc(-n2ccnc2SCC(=O)Nc2ccc3c(c2)OCCO3)c1", "inhibition": "3.89% (inactive)"}, {"molecule": "COC(=O)c1c(N2C(=O)Nc3ccccc3N2O)sc2c1CCCC2", "inhibition": "9.84% (inactive)"}, {"molecule": "C[N+]1(CC(=O)OC2CCCCCCCCCCC2)CCCC1", "inhibition": "32.9% (inactive)"}, {"molecule": "O=C(C1CC1)N1CCN(S(=O)(=O)c2ccc3c(c2)OCCO3)CC1", "inhibition": "2.72% (inactive)"}, {"molecule": "O=C(CSc1nnc(-c2ccncc2)n1C1CCCCC1)Nc1ccccc1", "inhibition": "0.45% (inactive)"}, {"molecule": "O=C(NCc1ccco1)c1cccc(F)c1", "inhibition": "4.04% (inactive)"}, {"molecule": "COc1cccc(C2=NOC(C(=O)NCCCn3ccnc3)C2)c1", "note": "(centres undefined)", "inhibition": "2.65% (inactive)"}, {"molecule": "N=C1S/C(=C\\c2ccco2)C(=O)N1c1ccc2c(c1)OCO2", "inhibition": "10% (inactive)"}, {"molecule": "CCC1=NN2C(=N)/C(=C\\c3cccn3-c3ccc(Cl)cc3)C(=O)N=C2S1", "inhibition": "8.09% (inactive)"}, {"molecule": "CCN1CCN(C(=O)C2CCN(Cc3cc(Cl)ccc3O)CC2)CC1", "inhibition": "0.1% (inactive)"}, {"molecule": "Cc1ccc(C)c(Oc2coc3cc(OCC(=O)Nc4ccccc4C(C)C)ccc3c2=O)c1", "inhibition": "2.02% (inactive)"}, {"molecule": "CC(=O)Nc1ccccc1-c1nc2ccc(C(=O)N3CCN(c4cc(C)ccc4C)CC3)cc2[nH]c1=O", "inhibition": "4.66% (inactive)"}, {"molecule": "Cc1ccc(NC(=O)NC2=NN(c3ccccc3)C(=O)/C2=C2/CCCN2C)cc1", "inhibition": "8.56% (inactive)"}, {"molecule": "COc1ccc(-c2cc(=Nc3c(C)n(C)n(-c4ccccc4)c3=O)c3ccccc3o2)cc1", "inhibition": "10.6% (inactive)"}, {"molecule": "COc1cccc(C2c3c(oc4ccccc4c3=O)C(=O)N2CCCN2CCOCC2)c1", "note": "(centres undefined)", "inhibition": "7.18% (inactive)"}, {"molecule": "O=C1CC(c2ccco2)CC(O)=C1C=Nc1cc(Cl)cc(Cl)c1", "note": "(centres undefined)", "inhibition": "-0.66% (inactive)"}, {"molecule": "CCOc1cccc(Nc2cc3n(c(=O)n2)CCc2cc(OC)c(OC)cc2-3)c1", "inhibition": "12.6% (inactive)"}, {"molecule": "Cc1ccc(-n2c(SCc3cn4ccsc4n3)nc3ccccc3c2=O)cc1", "inhibition": "25.9% (active)"}, {"molecule": "COCc1cc(C)n(CC(=O)OC)c(=O)c1C#N", "inhibition": "6.13% (inactive)"}, {"molecule": "Cc1ncc(CO)c(/C=N/NC(=S)Nc2ccc(C(C)C)cc2)c1O", "inhibition": "9.46% (inactive)"}, {"molecule": "CC(c1ccccc1)n1c(Cn2ncc3ccccc3c2=O)n[nH]c1=S", "note": "(centres undefined)", "inhibition": "7.12% (inactive)"}, {"molecule": "Cc1ccc(-c2nc(CN3CCN(c4cnccn4)CC3)c(C)o2)o1", "inhibition": "5.52% (inactive)"}, {"molecule": "Cn1c(=O)c2c(nc(SCCN3CCOCC3)n2Cc2ccc(F)cc2)n(C)c1=O", "inhibition": "-1.46% (inactive)"}, {"molecule": "COc1ccc(C(=O)NNC(=O)CCC(=O)Nc2cc(C)on2)cc1", "inhibition": "6.61% (inactive)"}, {"molecule": "CC(c1cccs1)N(Cc1ccco1)C(=S)Nc1ccc(F)c(Cl)c1", "note": "(centres undefined)", "inhibition": "4.95% (inactive)"}, {"molecule": "O=C(CN1CCN(c2ccccc2)CC1)Nc1nnc(-c2ccccc2)s1", "inhibition": "-5.83% (inactive)"}, {"molecule": "Cc1ccc(S(=O)(=O)Nc2cccc(-c3cn4ccsc4n3)c2)cc1", "inhibition": "7.08% (inactive)"}, {"molecule": "COc1ccc(N)cc1C#N", "inhibition": "2.91% (inactive)"}, {"molecule": "O=C1Nc2ncccc2OC1CCO", "note": "(centres undefined)", "inhibition": "1.94% (inactive)"}, {"molecule": "CSc1nnc(C)c(=O)n1COC(=O)COc1ccccc1", "inhibition": "0.02% (inactive)"}, {"molecule": "NC(=S)Nc1nc2ccccc2[nH]c1=O", "inhibition": "23.5% (active)"}, {"molecule": "O=C1c2oc3ccccc3c(=O)c2C(c2cccc(O)c2)N1CCCN1CCOCC1", "note": "(centres undefined)", "inhibition": "26.8% (active)"}, {"molecule": "COc1ccc(NS(=O)(=O)c2cccc(C(=O)N/N=C/c3ccc(O)cc3)c2)cc1", "inhibition": "7.62% (inactive)"}, {"molecule": "CCOC(=O)NCc1cc(-c2nn(C)c(=O)c3ccccc23)ccc1C", "inhibition": "-0.16% (inactive)"}, {"molecule": "C=CCn1c(CNc2ccc(C)cc2)nnc1SCC(=O)N/N=C/c1ccc(O)cc1O", "inhibition": "37% (active)"}, {"molecule": "CCCCCCCCCc1nc2sc3c(c2c(=O)n1NC(=O)c1ccc([N+](=O)[O-])cc1)CC(C)(C)OC3", "inhibition": "3.87% (inactive)"}, {"molecule": "Clc1ccc(CN2C3=NCCN3c3ccccc32)cc1", "inhibition": "7.94% (inactive)"}, {"molecule": "COc1ccc(C(c2c(C)n(C)n(-c3ccccc3)c2=O)c2c(C)n(C)n(-c3ccccc3)c2=O)cc1O", "inhibition": "2.02% (inactive)"}, {"molecule": "CC(C)Oc1ccc2c3c(c(=O)oc2c1)CCC3", "inhibition": "3.02% (inactive)"}, {"molecule": "O=C(NC1CCCC1)C(c1ccncc1)N(Cc1cccs1)C(=O)c1csnn1", "note": "(centres undefined)", "inhibition": "24.6% (active)"}, {"molecule": "O=S(=O)(Nc1cccnc1)c1cccc(Cl)c1", "inhibition": "-0.41% (inactive)"}, {"molecule": "O=C(NCc1cccs1)C1CCN(c2ccc(S(=O)(=O)N3CCOCC3)cc2Cl)CC1", "inhibition": "-0.57% (inactive)"}, {"molecule": "CCOCCc1nnc(NC(=O)Cc2ccccc2)s1", "inhibition": "7.8% (inactive)"}, {"molecule": "CCN(CCO)c1nc(SC)nc2c1sc1nc(-c3ccco3)c3c(c12)CCC3", "inhibition": "20% (inactive)"}, {"molecule": "CCC1=NN2C(=N)/C(=C/c3cc(C)n(Cc4ccccc4)c3C)C(=O)N=C2S1", "inhibition": "1.28% (inactive)"}, {"molecule": "CC1(CC(=O)N/N=C/c2cc(Br)c(O)cc2O)OCCO1", "inhibition": "31.5% (active)"}, {"molecule": "CC(=O)Nc1cc2c(cc1[N+](=O)[O-])OCCO2", "inhibition": "6.17% (inactive)"}, {"molecule": "COc1cc(CNc2ccc(O)cc2)cc(Br)c1OCc1ccccc1F", "inhibition": "7.46% (inactive)"}, {"molecule": "COc1ccc(-c2[nH]c(-c3ccc(C)cc3)nc2SCC(=O)NC2CCCC2)cc1", "inhibition": "1.57% (inactive)"}, {"molecule": "CC(C)NS(=O)(=O)c1ccc(CCC(=O)NCc2cccnc2)cc1", "inhibition": "3.94% (inactive)"}, {"molecule": "Cc1[nH][nH]c(=O)c1C(c1ccc(O)c([N+](=O)[O-])c1)c1c(C)[nH][nH]c1=O", "inhibition": "14% (inactive)"}, {"molecule": "CN(C)CCNC(=O)CN1C(=O)COc2ccc(C(C)(C)C)cc21", "inhibition": "0.77% (inactive)"}, {"molecule": "CCOC(=O)c1[nH]cnc1C(=O)Nc1ccccc1", "inhibition": "19.7% (inactive)"}, {"molecule": "N#Cc1cc2c(nc1Cl)CCCC2", "inhibition": "3.36% (inactive)"}, {"molecule": "CCOc1ccc(N2C(=O)c3ccccc3C2=O)cc1", "inhibition": "-0.53% (inactive)"}, {"molecule": "CCc1cccc(CC)c1NC(=O)c1ccc(-n2cncn2)nc1", "inhibition": "3.55% (inactive)"}, {"molecule": "O=C(N/N=C/c1ccc(O)c(O)c1)C1c2ccccc2Oc2ccccc21", "inhibition": "25.6% (active)"}, {"molecule": "Cc1ccc(N2C(=O)CCC2(C(N)=O)c2ccccc2)cc1", "note": "(centres undefined)", "inhibition": "-0.36% (inactive)"}, {"molecule": "CCn1c(CC(=O)Nc2cccc(Cl)c2Cl)nnc1SCCOc1ccc(OC)cc1", "inhibition": "13.4% (inactive)"}, {"molecule": "CCS(=O)(=O)Nc1ccc(-c2nc3cccnc3s2)cc1", "inhibition": "11.6% (inactive)"}, {"molecule": "C=CCn1c(SCC(=O)/C(C#N)=C(\\C)N)nc2sc(CC)cc2c1=O", "inhibition": "5.1% (inactive)"}, {"molecule": "O=C(NC1CCCCC1)c1ccc(CNc2ccccc2)o1", "inhibition": "3.72% (inactive)"}, {"molecule": "Nc1ccc(Nc2nc(-c3cc4ccccc4oc3=O)cs2)cc1", "inhibition": "6.86% (inactive)"}, {"molecule": "COc1ccc(NC(=O)Cn2nnc(C(=O)NCCc3ccc(OC)c(OC)c3)c2N)c(OC)c1", "inhibition": "0.32% (inactive)"}, {"molecule": "O=C(CC(Cc1ccccc1)c1ccco1)NC1CCCCC1", "note": "(centres undefined)", "inhibition": "3.48% (inactive)"}, {"molecule": "CCC(=O)Nc1ccc(S(=O)(=O)Nc2cc(C)on2)cc1", "inhibition": "-4.75% (inactive)"}, {"molecule": "CCCn1c(SC2C(=O)CC(C)(C)CC2=O)nc2c1c(=O)n(C)c(=O)n2C", "inhibition": "-3.71% (inactive)"}, {"molecule": "CCn1cnc2c1c(=O)n(CC(=O)Nc1cc(C)on1)c(=O)n2Cc1ccccc1", "inhibition": "-3% (inactive)"}, {"molecule": "CC1CN(Cc2c(O)ccc3c2oc(=O)c2ccccc23)CC(C)O1", "note": "(centres undefined)", "inhibition": "4.75% (inactive)"}, {"molecule": "CC(=O)Nc1ccc(/C(C)=N/NC(=O)c2ccc(F)cc2)cc1", "inhibition": "7.12% (inactive)"}, {"molecule": "O=Cc1cn(CC(=O)N2CCc3ccccc32)c2ccccc12", "inhibition": "2.93% (inactive)"}, {"molecule": "O=C(CCN1C(=O)/C(=C/c2ccc(F)cc2)SC1=S)NNC(=O)c1ccncc1", "inhibition": "-9.67% (inactive)"}, {"molecule": "COc1ccc(Cl)cc1C(=O)NNC(=O)c1nc2nc(C)cc(C)n2n1", "inhibition": "0.99% (inactive)"}, {"molecule": "O=C(COc1ccc(Br)cc1CO)Nc1ccccc1", "inhibition": "9.17% (inactive)"}, {"molecule": "CCOC(=O)COc1ccc2ccccc2c1/C=C/[N+](=O)[O-]", "inhibition": "4.98% (inactive)"}]}]}
